From PubChem
Hits are enriched below; roughly 3.5% of the tested compounds scored in any of these assays.
TRb SRC2 PPI – inhibitors of human thyroid hormone receptor beta-SRC2 interaction; AID 1469; Potency, µM (top dose mostly 106 µM), without a hit: at the highest dose activity change, negative = inhibition, most hits filed as inhibitors; P10828; TRbeta-SRC2 peptide binding, fluorescence polarization; receptor liganded with 1 µM T3; 280,000 tested, 0.065% active;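 further: plate controls were bound peptide for no effect and peptide without receptor for full effect; nearly all actives have a fitted effect of over 50% in size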
Target sequence (P10828 whole entry, looked up): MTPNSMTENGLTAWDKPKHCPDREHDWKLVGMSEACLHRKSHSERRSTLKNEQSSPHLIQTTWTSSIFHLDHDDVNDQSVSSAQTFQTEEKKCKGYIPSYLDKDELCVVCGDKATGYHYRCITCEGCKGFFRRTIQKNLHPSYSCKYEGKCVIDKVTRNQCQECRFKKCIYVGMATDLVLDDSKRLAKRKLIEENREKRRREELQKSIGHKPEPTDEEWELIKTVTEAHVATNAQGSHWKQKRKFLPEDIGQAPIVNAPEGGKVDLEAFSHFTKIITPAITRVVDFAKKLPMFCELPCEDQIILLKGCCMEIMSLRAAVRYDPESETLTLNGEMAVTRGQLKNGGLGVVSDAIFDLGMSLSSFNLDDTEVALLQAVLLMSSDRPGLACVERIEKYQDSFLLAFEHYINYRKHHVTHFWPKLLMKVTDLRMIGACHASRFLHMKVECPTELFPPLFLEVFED
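TRb LBD 0.6 uM + Texas Red SRC2 peptide 20 nM, 1 uM T3, Tris buffer w/ 5% DMSO; compound pinned, 5 h RT; FP read ex 555/em 632; normalized to unbound and bound controls.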
Tau fluor counter – counter-screen for tau fibril formation inhibitors | tau K18 P301L Alexa594 fluorescence, heparin fibrillization | Potency, µM (titrated, usually from 57.7 µM), without a hit: at the highest dose activity change, negative = decrease | 280,000 tested, 0.93% active | AID 1463; further: nearly all actives have a fitted effect of over 55% in size
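Human tau K18 P301L (15 uM unlabeled, 0.24 uM Alexa 594-labeled) in 100 mM sodium acetate pH 7 with 20 uM heparin, 6 hr at 37 C. ThT 30 uM added, 1 hr ambient; Alexa 594 FP and total fluorescence read at 555/632 nm.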
TexasRed fluor – alters Texas Red total fluorescence, flagging assay interference. TRb/SRC2 Texas Red total fluorescence interference. Potency, µM (series often up to 106 µM), without a hit: at the top dose fluorescence change, negative = quenching. 280,000 tested, 0.29% active; active means well fitted curve in either direction with a large enough effect; inconclusive means small, poorly fitted or top-dose-only effect
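Flags fluorescent or light-absorbing compounds by total fluorescence, S + 2P, at 555 nm excitation and 632 nm emission. Mixture: 20 nM Texas Red SRC2 peptide, 0.6 uM human TRb LBD, 1 uM T3, 5% DMSO; compound exposure 5 h at ambient temperature.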
Tau FP inhib – tau fibrillization inhibition (FP); P10636; K18 P301L tau heparin fibrillization, Alexa594 FP, 6 h; Potency, µM (series often up to 57.7 µM), for inactives: top-dose activity, negative = inhibition, hits mostly inhibitors; 280,000 tested, 0.39% active; further: nearly all actives have a fitted effect of over 55% in size
Target sequence (P10636 561-689 P618L limits assumed): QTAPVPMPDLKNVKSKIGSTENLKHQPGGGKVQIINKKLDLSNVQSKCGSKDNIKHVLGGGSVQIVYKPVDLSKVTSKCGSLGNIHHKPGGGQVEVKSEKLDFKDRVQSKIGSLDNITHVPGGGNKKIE
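Quantitative HTS format: compounds meet 15 uM recombinant K18 P301L tau and Alexa 594-tau tracer in 100 mM sodium acetate pH 7; 20 uM heparin triggers fibrillization at 37 C over 6 hr; FP gives the signal.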
KDM4E inh – inhibitors of human JMJD2E histone demethylase. Potency, µM (series often up to 57.1 µM), for inactives: top-dose activity change, negative = inhibition, hits mostly inhibitors. B2RXH2. JMJD2E catalytic domain, FDH-coupled NADH fluorescence (FDH is formaldehyde dehydrogenase). 230,000 tested, 1.6% active; active means well fitted inhibition curve with a large enough effect, not every such curve was filed as active; inconclusive means small, poorly fitted or top-dose-only effect, or another doubt; inactive means no such curve, though single readings can be large or run the other way;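 further: 0% = wells with enzyme and -100% = buffer wells without enzyme; nearly all actives have a fitted effect of over 50% in size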
Tau fibril ThT – blocks human tau fibril formation measured by thioflavin T | P10636 | recombinant tau K18 P301L (four-repeat tau fragment), heparin-induced fibrillization, ThT fluorescence | Potency, µM (series often up to 57.4 µM), for the others: at the top dose activity, negative = inhibition, most hits filed as inhibitors | 270,000 tested, 2.1% active; further: nearly all actives have a fitted effect of over 55% in size
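Heparin-induced (20 uM) aggregation of recombinant human K18 P301L tau, 15 uM unlabeled with 0.24 uM labeled, pH 7 acetate buffer, 6 hr at 37 C with compound. Fibrils quantified by 30 uM ThT fluorescence after 1 hr ambient incubation.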
Active calls of the source: *; ? = inconclusive; nt = not tested or not shown; ! = a repeat was not active; [ ] = another dose, or the depositor's remark. Unless noted, the call rests on the fitted dose curve; in most records, active means well fitted curve in the direction sought with a large enough effect; inconclusive means small, poorly fitted or top-dose-only effect, or another doubt; inactive means no such curve, though single readings can be large; an effect the other way counts as inactive or inconclusive. Unless noted, on the % scale 0 is the no-effect control and ±100 the full control effect; potency means the concentration at half of the fitted maximal effect.

SMILES	TRb SRC2 PPI	Tau fluor counter	TexasRed fluor	Tau FP inhib	KDM4E inh	Tau fibril ThT
CCc1ccccc1NC(=O)CC1S/C(=N\c2nccs2)N(CC)C1=O (stereo unspecified)	-5%	-11%	-7%	-2%	3%	-5%
Cc1ccc(C)c(NC(=S)Nc2cccnc2)c1	-6%	0%	1%	4%	?	-2%
CCOc1ccc(N2CC(c3nc4ccccc4n3CCCOc3ccccc3OC)CC2=O)cc1 (stereo unspecified)	-6%	-12%	71µM*[quencher]	-8%	nt	?
Cn1c2ccccc2c2cnn(CC(=O)Nc3ccc(Cl)cc3)c(=O)c21	-6%	-9%	-7%	2%	?	nt
N#CCn1c2ccccc2c2nc3ccccc3nc21	-4%	2%	-6%	6%	2%	1%
COC(=O)C1C2CC3c4[nH]c5cc(OC)ccc5c4CCN3CC2CC(OC(=O)c2cc(OC)c(OC)c(OC)c2)C1OC (stereo unspecified)	8%	?	13%	7%	20µM*	?
CCC(=O)Nc1ccc(-c2cc(-c3ccccc3)nc(-c3ccc(NC(=O)CC)cc3)n2)cc1	12%	?	0%	11µM*	?	-8%
COc1ccccc1[C@H]1C(c2ccc(F)cc2)=NN(c2ccccc2)[C@@H]1CO	1%	?	-10%	?	nt	?
FC(F)(F)c1cccc(NC(=S)NCc2ccc(Cl)cc2)c1	2%	?	1%	?	-5%	5%
COc1ccc(CNc2oc(-c3cccc4ccccc34)nc2C#N)cc1	3%	8.9µM*[quencher]	0%	-7%	?	-17%
CC(=O)Nc1ccc(S(=O)(=O)N2CCC(c3nnc(-c4ccc(C)cc4)o3)CC2)cc1	-3%	?	-2%	-9%	nt	-10%
O=C(/C(=C/O)N=Nc1ccc(Cl)cc1)c1ccncc1	-5%	-27%	-9%	-8%	-30%	20µM*
CC1(OC(=O)CCc2ccccc2)C(=O)C=C2C=C(c3ccc(C#N)cc3)N(CCc3c[nH]c4ccccc34)C=C2C1=O (stereo unspecified)	3%[11.2 µM]	-11%[11.6 µM]	-4%[11.2 µM]	4%[11.6 µM]	16µM*!	?
CC(C)N1C(=O)CCC1C(=O)NC1CCCC1 (stereo unspecified)	0%	-5%	1%	-9%	6%	-9%
COc1ccc(NC(=O)Cn2c(=O)c3cc(Cl)ccc3n3nncc23)cc1	-23%[53 µM]	-17%	0.35µM*[quencher]	-3%	nt	-7%
CCOC(=O)C1(CCCc2ccccc2)CCN(C(=O)CCn2cncn2)CC1	3%[53 µM]	-2%	-2%[53 µM]	-2%	-16%	0%
CCOC(=O)c1ccc(NC(=O)C(CC)Sc2nncn3c2cc2oc(C)cc23)cc1 (stereo unspecified)	1%	?	-2%	-1%	nt	?
CCN1C(=O)c2ccccc2Sc2ccc(NC(=O)Nc3cccc([N+](=O)[O-])c3C)cc21	-22%	?	0.0005µM*[quencher]	16µM*	nt	1%
Cc1ccc(C(=O)O/N=C\c2ccc(N3CCCCC3)c([N+](=O)[O-])c2)cc1	8%	-17%	0%	11%	-2%	4.5µM*
COC(=O)/C=C1\SC(=Nc2ccc(OC)cc2)NC1=O	-3%	1%	-3%	2%	5%	?
CCOC(=O)C1=C(C)Nc2ccc(C)cc2S1	-3%	?	-3%	-8%	3%	16µM*
Cc1ccc2c(nc3s/c(=C/c4cccs4)c(=O)n32)c1C	-6%	-14%	-8%	?	5%	?
COc1ccc(C(=O)/C=C/c2ccc(C)cc2)c(OC(=O)c2ccc([N+](=O)[O-])cc2)c1	-1%	?	-2%	9%	3%	3.5µM*
COC(=O)C(=Cc1cc(Br)c(OC)c(Br)c1)C(=O)OC	-2%	?	0%	0%	-5%	?
CCOc1cc(/C=C2\C(=O)N(Cc3ccc(C)cc3)C(C)=C2C(=O)OC)ccc1O	-8%	?	-2%	?	4%	25µM*
SMILES	TRb SRC2 PPI	Tau fluor counter	TexasRed fluor	Tau FP inhib	KDM4E inh	Tau fibril ThT
Cc1ccc2oc3c(c(=O)c2c1)C(c1ccc(O)cc1)N(CCCN(C)C)C3=O (stereo unspecified)	-18%	-1%	5.6e-05µM*[quencher]	3%	nt	-4%
CCN1CC(CN(C)Cc2nc(-c3ccco3)oc2C)CC1=O (stereo unspecified)	11%	-8%	1%	-4%	-11%	-10%
CCOC(=O)c1sc(Nc2nc3c(OC)cccc3s2)cc1C	10%	8%	1%	6%	-11%	5%
O=C(NCc1ccco1)c1nn2c(C(F)(F)F)cc(-c3cccs3)nc2c1Br	0%	-29%	-27%	?	-19%	14µM*
CCn1c2ccccc2c2nnc(NN)nc21	5%	-11%	6%	?	-21%	14µM*
CCc1nnc(NC(=O)c2sc3nc4c(cc3c2N)CCCCCC4)s1	-8%	-24%	1%	-8%	?	?
CCn1c(SCC(=O)Nc2ccccc2N2CCOCC2)nnc1-c1ccccc1	0%	-1%	-3%	6%	-3%	-3%
CN1CCc2c(sc(/N=C/c3c[nH]c4ccccc34)c2C(N)=O)C1	0%	?	1%	?	?	10µM*
Cc1nc(C/C(=N\Nc2ccccc2)c2ccc(O)cc2O)cs1	-8%	25µM*[quencher]	-6%	-5%	14µM*	?
CCOC(=O)C1=C(C)N(c2ccc(OC)cc2)C(=O)/C1=C\c1cccs1	3%	-16%	-1%	?	4%	?
CC(=O)Oc1oc(-c2ccccc2)nc1/C=N/c1ccccn1	-3%	11%	-3%	3%	-1%	9%
O=C(N=Nc1ccc(NOC(=O)c2ccccc2Br)cc1)c1ccccc1O	-2%	?	-3%	?	?	10µM*
O=C(O)Cn1cccc1C(=O)c1ccccc1	-2%	?	-1%	4%	-14%	8.9µM*
O=C(/C=C/c1ccco1)Oc1cc(Br)cc(/C=N/NC(=O)c2ccccc2O)c1	1%	?	-5%	-1%	25µM*	?
CCOC(=O)c1c(C)oc2c1c(C(c1cccnc1)N1CCOCC1)c(O)c1ccccc12 (stereo unspecified)	-4%	?	-2%	-5%	?	18µM*
O=C(O)[C@H]1C(=CCO)O[C@H]2CC(=O)N12	3%	-7%	-1%	-13%	1%	-2%
O=[N+]([O-])c1ccc(/C=N/N=C/c2ccc([N+](=O)[O-])o2)o1	-4%	?	-9%	?	14µM*	13µM*
CCOc1cc(/C=C/c2ccc3cccc([N+](=O)[O-])c3n2)cc(Cl)c1O	-5%	?	?	7%	2%	?
O=C1/C(=C/c2cccc(Cl)c2)CSc2sccc21	7%	-29%	0%	-2%	4%	-17%
CCCC(=O)N1CCN(c2ccc(NC(=O)c3sc4ccccc4c3Cl)cc2)CC1	-1%	-20%	-2%	?	14%	2.2µM*
O=C(O)c1cc(O)c2c(c1)[C@H]([C@H]1c3cc(C(=O)O)cc(O)c3C(=O)c3c(O[C@@H]4OC(CO)C(O)C(O)C4O)cccc31)c1cccc(O[C@@H]3OC(CO)C(O)C(O)C3O)c1C2=O (stereo partly specified)	?	?	22µM*[quencher]	?	11µM*	22µM*
